From PubChem BioAssay
IDE act – IDE (human) activation, cell-based; HEK cells, FAbeta-B cleavage, fluorescence polarization; 0% vehicle, 100% cell-free pure enzyme wells; activation, % at 5.96 µM; actives 0.073% (n = 340,000);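 active = activation above the mean of all tested compounds plus 3 SD, set per screening campaign, cut at about 17% in these data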
Target sequence (P14735 whole entry, looked up): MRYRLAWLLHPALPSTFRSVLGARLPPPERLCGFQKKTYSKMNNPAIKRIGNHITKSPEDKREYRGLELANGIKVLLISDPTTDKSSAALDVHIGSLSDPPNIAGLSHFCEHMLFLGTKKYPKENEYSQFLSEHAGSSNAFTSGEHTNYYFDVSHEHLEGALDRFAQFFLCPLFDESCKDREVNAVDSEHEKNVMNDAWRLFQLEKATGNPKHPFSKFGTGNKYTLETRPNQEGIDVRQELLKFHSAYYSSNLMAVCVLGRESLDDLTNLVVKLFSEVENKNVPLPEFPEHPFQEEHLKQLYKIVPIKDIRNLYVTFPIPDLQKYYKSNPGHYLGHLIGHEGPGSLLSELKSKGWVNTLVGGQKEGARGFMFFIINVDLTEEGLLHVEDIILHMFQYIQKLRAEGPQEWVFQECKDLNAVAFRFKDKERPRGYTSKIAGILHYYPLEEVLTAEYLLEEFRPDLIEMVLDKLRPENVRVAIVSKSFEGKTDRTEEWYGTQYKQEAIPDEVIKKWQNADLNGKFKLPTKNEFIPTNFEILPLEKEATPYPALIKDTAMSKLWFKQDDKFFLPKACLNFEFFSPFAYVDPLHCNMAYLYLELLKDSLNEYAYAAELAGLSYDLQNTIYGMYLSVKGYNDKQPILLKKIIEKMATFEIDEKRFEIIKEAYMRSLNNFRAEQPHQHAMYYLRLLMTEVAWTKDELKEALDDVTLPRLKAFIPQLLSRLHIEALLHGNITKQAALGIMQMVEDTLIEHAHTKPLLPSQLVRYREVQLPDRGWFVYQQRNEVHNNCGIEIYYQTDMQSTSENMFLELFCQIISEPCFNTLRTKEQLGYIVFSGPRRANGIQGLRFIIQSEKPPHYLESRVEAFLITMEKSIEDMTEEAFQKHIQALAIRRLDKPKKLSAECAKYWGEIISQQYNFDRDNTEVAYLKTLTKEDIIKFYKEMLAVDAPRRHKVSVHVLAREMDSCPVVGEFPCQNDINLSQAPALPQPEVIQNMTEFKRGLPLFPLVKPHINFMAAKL
NOD2-RIPK2 inh – NOD2-RIPK2 protein interaction inhibition; O43353; CHO BLA complementation NOD2-RIPK2, CCF4 ratio; inhibition, % at 4.98 µM; actives 0.38% (n = 360,000); AID 624267; in the data active = inhibition above about 21%
TLR4 MyD88 comp – inhibitors of human TLR4-MyD88 binding | HeLa CL3-4 TLR4/MyD88 BLA complementation, FRET ratio | inhibition, % at 8.4 µM | AID 861 | actives 0.18% (n = 200,000); in the data active = inhibition above about 25%
TLR9-MyD88 block – TLR9-MyD88 interaction inhibition; inhibition, % at 4.98 µM; actives 0.21% (n = 340,000); AID 504734; Q9NR96+Q99836; CHO BLA complementation TLR9-MyD88, CCF4 FRET ratio;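 active = inhibition above the mean over all tested compounds plus 3 SD, cut at about 21% in these data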
IDE cell inh – inhibits human insulin-degrading enzyme in HEK cells; P14735; FAbetaB cleavage, fluorescence polarization; inhibition, % at 5.59 µM; actives 0.41% (n = 320,000); AID 434962;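 active = percent inhibition above the average of all tested compounds plus 3 SD, set per screening campaign, cut at about 16% in these data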;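 also: IDE supplied by intact live HEK cells; FP after avidin binding of uncleaved biotin substrate so inhibition keeps polarization high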
IDE cell inh cf – confirmation of human insulin-degrading enzyme inhibitors in cells; shares compounds with IDE cell inh; HEK cells, FAbetaB cleavage, fluorescence polarization; inhibition, % at 5.59 µM; actives 51% (n = 1,200); AID 435028;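 active = mean inhibition across triplicate wells above the cutoff set by the earlier primary insulin-degrading enzyme screen, cut at about 16% in these data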
HEK293 tox – kills HEK cells in IDE inhibitor counter-screen; actives 28% (n = 1,200); AID 449730; inhibition, % at 5.59 µM; shares compounds with IDE cell inh; HEK293 cytotoxicity, ATP luminescence; in the data active = inhibition above about 22%
TLR9-MyD88 cf – TLR9-MyD88 interaction inhibition, confirmation; CHO TLR9/MyD88 BLA complementation, CCF4 FRET ratio; inhibition, % at 4.98 µM; AID 540250; shares compounds with TLR9-MyD88 block; actives 51% (n = 680);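 active = mean inhibition across three repeats above about 21% taken from the earlier screen, limit read from the data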;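 also: blue over green emission ratio reports constitutive TLR9 MyD88 association via BLA complementation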
BLA counter-1 – counter-screen for TLR9-MyD88 inhibitors: non-selective beta-lactamase inhibitors; shares compounds with TLR9-MyD88 block; CHO-BLA cells, CCF4 FRET ratio, BLA reporter; inhibition, % at 4.98 µM; actives 7% (n = 680); AID 540251;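 active = mean inhibition above a 50% cutoff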;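 also: counterscreen of TLR9-MyD88 hits on CMV-driven BLA in CHO-K1 cells; higher means less blue over green ratio so more BLA blockade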
TLR9 CHO tox – CHO cell toxicity counter-screen for TLR9-MyD88 inhibitors; shares compounds with TLR9-MyD88 block; TLR9-MyD88 CHO cells cytotoxicity, luminescence; inhibition, % at 4.98 µM; actives 39% (n = 680); AID 588336; in the data active = inhibition above about 11%
NOD2 RIPK2 conf – NOD2-RIPK2 interaction inhibition confirmed | CHO cells, NOD2-RIPK2 BLA complementation, CCF4 FRET | shares compounds with NOD2-RIPK2 inh | AID 624370 | inhibition, % at 4.98 µM | actives 70% (n = 1,200);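 active = mean inhibition across replicates above a set limit taken from the earlier primary screen, cut at about 21% in these data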
BLA counter-2 – counter-screen for NOD2-RIPK2 interaction inhibitors: BLA reporter | CHO BLA reporter, CCF4 FRET ratio, counterscreen | AID 624371 | inhibition, % at 4.98 µM | actives 57% (n = 1,200) | shares compounds with NOD2-RIPK2 inh;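 active = mean inhibition above the low-control mean inhibition plus three low-control SD, cut at about 11% in these data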
Large screens that a line does not name were inactive (follow-up assays come after a bar, where shown). Rows were chosen to be rich in hits. Some 0.87% of all compounds tested hit in one or more screens of this group.

COC(=O)C1=C(c2cccc(C#N)c2)C[C@@H]2CC[C@H]1N2C(=O)N1CCCCC1	none (no result: TLR4 MyD88 comp)
Cc1ccc(-n2c(/C=C/c3ccc4c(c3)OCO4)nc3ccccc3c2=O)cc1	none (no result: IDE act, NOD2-RIPK2 inh, TLR9-MyD88 block)
COc1ccc2c3c([nH]c2c1)C(C)=NCC3	none
CC(=O)OC1C(=O)OCC23CCC4(C)OC4C2OC2CC(OC(=O)C=CC=CC(=O)OCCC1C)C3(C)C21CO1 (stereo unspecified)	NOD2-RIPK2 inh 30.7 (no result: TLR4 MyD88 comp, IDE cell inh) | NOD2 RIPK2 conf 24.9 | BLA counter-2 inactive
COC(=O)C1=C(c2ccc(OC)c(OC)c2)C[C@@H]2CC[C@H]1N2C(=O)NC(C)C	none (no result: TLR4 MyD88 comp)
CC1=CC2OC3CC4OC(=O)C=CC=CC(C(C)O)OCC(O)C(C)CC(=O)OCC2(CC1O)C4(C)C31CO1 (stereo unspecified)	NOD2-RIPK2 inh 21.7 (no result: TLR4 MyD88 comp, IDE cell inh) | NOD2 RIPK2 conf 21.4 | BLA counter-2 inactive
C(#CCN1CCCC1)CN1CCCC1	none (no result: TLR4 MyD88 comp, IDE cell inh)
CCOC(=O)[C@]12Cc3cc(C)ccc3[C@H]1N(C1CCCCC1)C(=O)c1cc(OC)ccc12	NOD2-RIPK2 inh 62.3 (no result: IDE act, TLR4 MyD88 comp, TLR9-MyD88 block, IDE cell inh) | NOD2 RIPK2 conf 73.3 | BLA counter-2 inactive
NS(=O)(=O)c1ccc(N=Cc2c(O)n(-c3ccccc3)c(=O)[nH]c2=O)cc1	none (no result: IDE act, TLR9-MyD88 block)
CCC1(C)OC(c2ccccc2)=C/C(=C/C=C2C(=O)NC(=O)NC2=O)O1 (stereo unspecified)	TLR9-MyD88 block 33.2 (no result: IDE cell inh) | TLR9-MyD88 cf 24.8 | BLA counter-1 inactive | TLR9 CHO tox inactive
COC1=CC(=O)OC(CCc2ccc3c(c2)OCO3)C1 (stereo unspecified)	none (no result: TLR4 MyD88 comp, IDE cell inh)
CCOC(=O)[C@]12Cc3cc(OC)ccc3[C@H]1N(C1CCCCC1)C(=O)c1cc(OC)ccc12	NOD2-RIPK2 inh 40.0 (no result: IDE act, TLR4 MyD88 comp, TLR9-MyD88 block, IDE cell inh) | NOD2 RIPK2 conf 25.6 | BLA counter-2 inactive
COc1ccc(CC(=O)N2CCN(C)CC2)cc1	none
COc1cc(/C=C/[N+](=O)[O-])ccc1O	NOD2-RIPK2 inh 42.0 | NOD2 RIPK2 conf 44.4 | BLA counter-2 inactive
COc1cc(/C=C(/C)[N+](=O)[O-])ccc1OCc1ccccc1Cl	NOD2-RIPK2 inh 81.0, TLR9-MyD88 block 34.0 | TLR9-MyD88 cf 33.8 | BLA counter-1 inactive | TLR9 CHO tox 98.9
CC(=O)OC1(C)CC(C)C(=O)C(C(O)CC2CC(=O)NC(=O)C2)C1 (stereo unspecified)	NOD2-RIPK2 inh 28.5 (no result: TLR4 MyD88 comp, IDE cell inh) | NOD2 RIPK2 conf 22.6 | BLA counter-2 inactive
COc1cccc(C2CCN(C)C2)c1 (stereo unspecified)	none (no result: IDE act, TLR4 MyD88 comp, IDE cell inh)
Nc1ccccc1C(=O)OCCc1ccccc1	none (no result: TLR4 MyD88 comp)
C#C[C@]1(O)CCC2C3C(CC[C@@]21C)[C@@]1(C)CC[C@@H](O)CC1=C[C@H]3O (stereo partly specified)	none (no result: TLR4 MyD88 comp)
Nc1cc(Cl)c2nonc2c1[N+](=O)[O-]	NOD2-RIPK2 inh 73.6, TLR9-MyD88 block 52.2 | TLR9-MyD88 cf 47.9 | BLA counter-1 inactive | TLR9 CHO tox 97.2 | NOD2 RIPK2 conf 75.6 | BLA counter-2 21.4
Cc1cc(C)cc(N2C(=O)NC(=O)/C(=C\c3cccn3-c3ccccc3)C2=O)c1	TLR9-MyD88 block 22.2 | TLR9-MyD88 cf inactive | BLA counter-1 inactive | TLR9 CHO tox inactive
COc1ccc(CC2NCC(O)C2OC(C)=O)cc1 (stereo unspecified)	NOD2-RIPK2 inh 35.3 (no result: TLR4 MyD88 comp, IDE cell inh) | NOD2 RIPK2 conf 32.4 | BLA counter-2 inactive
CC1=CC2OC3CC4OC(=O)C=CC=CC(=O)OCCC(C)C(O)C(=O)OCC2(CC1O)C4(C)C31CO1 (stereo unspecified)	NOD2-RIPK2 inh 29.3 (no result: TLR4 MyD88 comp, IDE cell inh) | NOD2 RIPK2 conf 28.2 | BLA counter-2 inactive
CC(O)C1C=CC=CC(=O)OC2CC3OC4C5OC5(C)CCC4(COC(=O)C4OC4(C)C(O)CO1)C2(C)C31CO1 (stereo unspecified)	NOD2-RIPK2 inh 29.5 (no result: TLR4 MyD88 comp, IDE cell inh) | NOD2 RIPK2 conf 20.9 | BLA counter-2 inactive
CCOP(=O)(OCC)C(NC(=O)c1ccccc1)C(Cl)(Cl)Cl (stereo unspecified)	none
CCOC(=O)[C@]12Cc3ccccc3[C@H]1N(C)C(=O)c1cc(OC)ccc12	none (no result: IDE act, TLR4 MyD88 comp, TLR9-MyD88 block, IDE cell inh)
COc1ccc(-n2c(O)c(/C(C)=N/Nc3ccccc3)c(=O)[nH]c2=O)cc1	none (no result: TLR4 MyD88 comp)
CCOP(=O)(CCP(=O)(OCC)OCC)OCC.C[CH2][Sn]([Cl])([Cl])[CH2]C	NOD2-RIPK2 inh 25.2 (no result: TLR4 MyD88 comp, IDE cell inh) | NOD2 RIPK2 conf 51.4 | BLA counter-2 inactive
CCN(CC)c1ccc(/C=C/[N+](=O)[O-])cc1	NOD2-RIPK2 inh 44.1 | NOD2 RIPK2 conf 54.5 | BLA counter-2 28.1
COC(=O)C12OCC34C(CC5C(C)=C(O)C(=O)CC5(C)C3C(O)C1O)OC(=O)C(OC(=O)/C=C(\C)C(C)C)C24 (stereo unspecified)	NOD2-RIPK2 inh 28.8 (no result: TLR4 MyD88 comp, IDE cell inh) | NOD2 RIPK2 conf 23.9 | BLA counter-2 inactive
CC1=NCCc2c1[nH]c1cc(O)ccc21	IDE act 65.7, NOD2-RIPK2 inh 54.2, TLR9-MyD88 block 32.1 (no result: TLR4 MyD88 comp) | TLR9-MyD88 cf 26.1 | BLA counter-1 inactive | TLR9 CHO tox inactive | NOD2 RIPK2 conf 49.5 | BLA counter-2 51.2
CC(OC(=O)c1cn(C)c2ccccc12)C(=O)N1CCCC1 (stereo unspecified)	none (no result: TLR4 MyD88 comp)
O=P1(NCCCl)OCCCN1CCCl (stereo unspecified)	none (no result: TLR4 MyD88 comp)
C#C[C@]1(O)[C@H](O)CC2C3CC[C@H]4C[C@@H](O)CC[C@]4(C)C3CC[C@@]21C (stereo partly specified)	none (no result: IDE act, TLR4 MyD88 comp, TLR9-MyD88 block)
Cc1cc(C)cc(N2C(=O)NC(=O)/C(=C\c3cccn3-c3ccc(Cl)cc3)C2=O)c1	none
C[CH2][Hg][S]c1ccccc1C(=O)O	NOD2-RIPK2 inh active, TLR9-MyD88 block 52.0, IDE cell inh 52.6 (no result: TLR4 MyD88 comp) | IDE cell inh cf 20.9 | HEK293 tox 122.4 | TLR9-MyD88 cf 47.7 | BLA counter-1 inactive | TLR9 CHO tox 97.4 | NOD2 RIPK2 conf active | BLA counter-2 inactive
